# Results filed as inconclusive are left out. Activity calls are given as the source filed them. Rule for the calls: active = hit-call score of the fitted dose curve at least 0.9, where 1 is the maximum; inconclusive = response in the unintended direction; inactive = score below 0.9.
# Test system: not listed separately
# Assay: TOX21_p53_BLA_p3_viability: Viability Assessment in the Tox21 HCT-116 p53 Agonism Beta-lactamase Assay, Phase 3 (AID 2283593);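 note: cells exposed to compound for 16 h before reading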
# In short: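 HCT-116 cells (4000/well) rested 5 h at 37C, then got DMSO compounds by pin tool (217-fold dilution) for 16 h at 37C, 5% CO2. After the bla read, CellTiter-Glo was added and luminescence read at 30 min, room temperature.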
SMILES,outcome,AC50
N#CSCc1ccccc1,inactive,–
CC(C)c1c(CN(C)C(C)Cc2ccccc2)n(C)n(-c2ccccc2)c1=O (stereo unspecified),inactive,–
N#CC(Cl)(Cl)Cl,inactive,–
NC(=S)C(N)=S,inactive,–
C=CCN1CC[C@]23CCCC[C@H]2[C@H]1Cc1ccc(O)cc13,inactive,–
CC(C)(C)C(=O)C(Cl)Cl,inactive,–
CC(N)Cc1ccc(O)cc1 (stereo unspecified),inactive,–
C=C[C@H]1CN2CC[C@H]1C[C@H]2[C@H](OC(=O)OCC)c1ccnc2ccc(OC)cc12,inactive,–
CCCCC1C(=O)NC(=O)N(C2CCCCC2)C1=O (stereo unspecified),inactive,–
[Cl-].[Cl-].[Sn+2],inactive,–
Cc1ccccc1-n1c(CF)nc2ccc(N)cc2c1=O,inactive,–
CC1CC(CC2CCC(N)C(C)C2)CCC1N (stereo unspecified),inactive,–
Cc1nnc(-c2ccccc2)c(=O)n1N,inactive,–
O=C1CC(=O)NC(=O)N1,inactive,–
CC[N+]1(C)CCCC(OC(=O)C(O)(c2ccccc2)c2ccccc2)C1 (stereo unspecified),inactive,–
C=CCBr,inactive,–
Nc1n[nH]c(N)n1,inactive,–
Nc1ccccc1-c1ccccc1,inactive,–
C=CCCC#N,inactive,–
CCC(=O)O[C@@](Cc1ccccc1)(c1ccccc1)[C@@H](C)CN(C)C,inactive,–

SMILES,outcome,AC50
CCCCCCC(=O)O[C@H]1CC[C@H]2[C@@H]3CC[C@H]4CC(=O)C=C(C)[C@]4(C)[C@H]3CC[C@]12C,–,37 µM (active)
O=C([O-])c1ccccn1.O=C([O-])c1ccccn1.O=C([O-])c1ccccn1.[Cr+3],inactive,–
Cc1ncc2n1-c1ccc(Cl)cc1C(c1ccccc1F)=NC2,inactive,–
CC(Cc1ccc2c(c1)OCO2)NO (stereo unspecified),inactive,–
CN(C)c1ccc(N=Nc2ccccc2)cc1,inactive,–
CC(C)(C#N)C(C)(C)C#N,inactive,–
CC(=O)O[C@H]1CC[C@H]2[C@@H]3CCC4=CC(=O)CCC4=C3C=C[C@]12C,inactive,–
Clc1ccc(C(Cl)(Cl)Cl)cc1Cl,inactive,–
C[C@]12CC[C@H]3[C@@H](CCC4=CC(=O)CC[C@@H]43)[C@@H]1CC[C@@H]2OC(=O)CCc1ccccc1,inactive,–
NC(=S)c1c(Cl)cccc1Cl,inactive,–
C1CCNCC1,inactive,–
CCC1COC(Cn2cncn2)(c2ccc(Cl)cc2Cl)O1 (stereo unspecified),inactive,–
c1cc2c(c(NC3=NCCN3)c1)CCCC2,inactive,–
O=C1C(=O)c2cccc3cccc1c23,inactive,–
Clc1ccc(C(Cl)(Cl)Cl)c(Cl)c1,inactive,–
O=[N+]([O-])c1cccc2cccnc12,inactive,–
CC(C)=CCN1CC[C@]2(C)c3cc(O)ccc3C[C@H]1[C@H]2C,inactive,–
CCCCCC[N+](=O)[O-],inactive,–
C1CS1,inactive,–

# Target: Cellular tumor antigen p53 (Homo sapiens) (UniProt P04637)
# Sequence (P04637 whole entry, looked up): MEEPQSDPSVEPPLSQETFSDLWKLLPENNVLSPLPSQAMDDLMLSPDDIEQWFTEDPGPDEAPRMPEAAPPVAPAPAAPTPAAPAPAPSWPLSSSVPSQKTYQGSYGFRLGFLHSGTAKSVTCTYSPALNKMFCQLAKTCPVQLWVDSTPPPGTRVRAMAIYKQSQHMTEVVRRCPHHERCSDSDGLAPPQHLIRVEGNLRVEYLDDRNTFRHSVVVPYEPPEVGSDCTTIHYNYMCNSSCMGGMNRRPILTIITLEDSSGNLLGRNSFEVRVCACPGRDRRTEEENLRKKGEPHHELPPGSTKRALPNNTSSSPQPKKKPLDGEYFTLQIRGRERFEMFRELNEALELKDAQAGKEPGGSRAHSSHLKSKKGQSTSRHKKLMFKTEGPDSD
# Assay: TOX21_p53_BLA_p3_ratio: Tox21 HCT-116 p53 Agonism Beta-lactamase Assay, Ratio, Phase 3 (AID 2283596)
# In short: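 HCT116 p53-bla cells (4000/well) given compound in DMSO (217-fold dilution) after 5 h, incubated 16 h at 37C. CCF4-AM substrate 2 h at room temperature; 460/530 nm emission ratio, gain fitted against DMSO.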
SMILES,AC50,outcome
N#CSCc1ccccc1,30.7 µM (active),–
N#CC(Cl)(Cl)Cl,–,inactive
NC(=S)C(N)=S,–,inactive
C=CCN1CC[C@]23CCCC[C@H]2[C@H]1Cc1ccc(O)cc13,–,inactive
CC(C)(C)C(=O)C(Cl)Cl,–,inactive
CC(N)Cc1ccc(O)cc1 (stereo unspecified),–,inactive
Cc1nnc(-c2ccccc2)c(=O)n1N,–,inactive
CC[N+]1(C)CCCC(OC(=O)C(O)(c2ccccc2)c2ccccc2)C1 (stereo unspecified),–,inactive
CCOC(=O)c1cncn1C(C)c1ccccc1 (stereo unspecified),–,inactive
C=CCBr,–,inactive
Nc1n[nH]c(N)n1,–,inactive
Nc1ccccc1-c1ccccc1,–,inactive
C=CCCC#N,–,inactive
CCC(=O)O[C@@](Cc1ccccc1)(c1ccccc1)[C@@H](C)CN(C)C,–,inactive
CCCCCCC(=O)O[C@H]1CC[C@H]2[C@@H]3CC[C@H]4CC(=O)C=C(C)[C@]4(C)[C@H]3CC[C@]12C,–,inactive
O=C([O-])c1ccccn1.O=C([O-])c1ccccn1.O=C([O-])c1ccccn1.[Cr+3],–,inactive
CN(C)c1ccc(N=Nc2ccccc2)cc1,–,inactive
CC(C)(C#N)C(C)(C)C#N,–,inactive
CC(=O)O[C@H]1CC[C@H]2[C@@H]3CCC4=CC(=O)CCC4=C3C=C[C@]12C,–,inactive
C[C@]12CC[C@H]3[C@@H](CCC4=CC(=O)CC[C@@H]43)[C@@H]1CC[C@@H]2OC(=O)CCc1ccccc1,–,inactive
NC(=S)c1c(Cl)cccc1Cl,–,inactive
C1CCNCC1,–,inactive
CCC1COC(Cn2cncn2)(c2ccc(Cl)cc2Cl)O1 (stereo unspecified),–,inactive
c1cc2c(c(NC3=NCCN3)c1)CCCC2,–,inactive
Clc1ccc(C(Cl)(Cl)Cl)c(Cl)c1,–,inactive
O=[N+]([O-])c1cccc2cccnc12,–,inactive
C1CS1,–,inactive

# Test system: not listed separately
# Assay: TOX21_p53_BLA_p4_viability: Viability Assessment in the Tox21 HCT-116 p53 Agonism Beta-lactamase Assay, Phase 4 (AID 2283597);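 note: hits lower the luminescence signal meaning cytotoxicity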
# In short: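 HCT116 p53-bla cells (4000/well) rested 5 h at 37C, then received compounds in DMSO (217-fold dilution) for 16 h at 37C, 5% CO2. CellTiter-Glo was added after the CCF4-AM read, and luminescence was read after 30 min at room temperature.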
SMILES,outcome,AC50
N#CSCc1ccccc1,inactive,–
C=CCN1CC[C@]23CCCC[C@H]2[C@H]1Cc1ccc(O)cc13,inactive,–
C=C[C@H]1CN2CC[C@H]1C[C@H]2[C@H](OC(=O)OCC)c1ccnc2ccc(OC)cc12,inactive,–
CCCCC1C(=O)NC(=O)N(C2CCCCC2)C1=O (stereo unspecified),inactive,–
[Cl-].[Cl-].[Sn+2],inactive,–
CC1CC(CC2CCC(N)C(C)C2)CCC1N (stereo unspecified),inactive,–
O=C1CC(=O)NC(=O)N1,inactive,–
Nc1ccccc1-c1ccccc1,inactive,–
C=CCCC#N,inactive,–
CCC(=O)O[C@@](Cc1ccccc1)(c1ccccc1)[C@@H](C)CN(C)C,inactive,–
Cc1ncc2n1-c1ccc(Cl)cc1C(c1ccccc1F)=NC2,inactive,–
CN(C)c1ccc(N=Nc2ccccc2)cc1,inactive,–
CC(C)(C#N)C(C)(C)C#N,inactive,–
CC(=O)O[C@H]1CC[C@H]2[C@@H]3CCC4=CC(=O)CCC4=C3C=C[C@]12C,inactive,–
Clc1ccc(C(Cl)(Cl)Cl)cc1Cl,inactive,–
NC(=S)c1c(Cl)cccc1Cl,inactive,–
O=C1C(=O)c2cccc3cccc1c23,–,33 µM (active)
CC(C)=CCN1CC[C@]2(C)c3cc(O)ccc3C[C@H]1[C@H]2C,inactive,–
CCCCCC[N+](=O)[O-],inactive,–
C1CS1,inactive,–

# From PubChem BioAssay (EPA / NIEHS)
